This is an account of results in PubChem BioAssay AID1851 (National Center for Advancing Translational Sciences (NCATS), 2009).

“And” between values parts separate entries of the source, which are not always exact repeats. Equal entries are not always repeated. Hit rate of the full screen: of about 16,000 compounds, about 4,000 (25%) were called active. Roughly 26% stayed inconclusive and do not appear here. The call rests on the fitted dose curve; in most records, active means well fitted curve in the direction sought with a large enough effect; inconclusive means small, poorly fitted or top-dose-only effect, or effect the other way; inactive means no such curve, though single readings can be large or run the other way. A selection follows.

A word on the AC50: it is the concentration at which the activity in the assay is half-maximal.
On the % scale 0 is the no-effect control and ±100 the full control effect.

For this experiment, the target named is Cytochrome P450 2C9 (Homo sapiens) (UniProt P11712). Nature of the experiment: Cytochrome panel assay with activity outcomes. Conditions: recombinant CYP, pro-luciferin dealkylation, luminescence, p450-cyp2c9; series mostly up to 57.1 µM.
Chain of Cytochrome P450 2C9 (Homo sapiens) (P11712 whole entry, looked up): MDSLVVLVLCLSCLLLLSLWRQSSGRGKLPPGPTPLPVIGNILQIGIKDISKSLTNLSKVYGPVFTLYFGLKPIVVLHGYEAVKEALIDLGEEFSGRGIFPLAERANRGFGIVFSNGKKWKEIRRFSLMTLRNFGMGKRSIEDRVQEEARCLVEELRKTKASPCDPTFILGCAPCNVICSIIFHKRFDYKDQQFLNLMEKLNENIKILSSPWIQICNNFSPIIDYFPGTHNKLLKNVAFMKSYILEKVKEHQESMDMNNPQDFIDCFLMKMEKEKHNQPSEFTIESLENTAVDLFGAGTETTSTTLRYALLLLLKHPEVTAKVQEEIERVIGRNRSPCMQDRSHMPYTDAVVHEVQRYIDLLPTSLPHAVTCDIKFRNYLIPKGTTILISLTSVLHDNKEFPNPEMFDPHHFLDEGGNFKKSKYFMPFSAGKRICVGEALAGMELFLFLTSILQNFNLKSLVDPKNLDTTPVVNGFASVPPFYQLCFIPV
As to `Cc1cccc(CN2CCN(CC(=O)O)C2=O)c1`, the AC50 entry is “inactive”.

On to `O=C1C2ON(c3ccccc3)C(c3ccncc3)C2C(=O)N1c1ccccc1` (stereo unspecified), for which the AC50 is 0.398 µM (active).

Take `CCCCCC/C(C)=C1/SC(=S)NC1=O`: the AC50 is 5.01 µM (active).

With `C[C@@]12CCC(=O)C=C1CC[C@@H]1[C@@H]2[C@H](O)C[C@]2(C)[C@@H]1CC[C@]2(O)C(=O)CO`, the activity, negative = inhibition is -1.37% [at 25.6 µM] (inactive).

Consider `COc1ccccc1-c1cc(NCc2cnc(C)cn2)ncn1`, for which the activity, negative = inhibition is 9.42% [at 2.29 µM] (inactive).

For the compound `CC(C)CCNc1ncnc2[nH]ncc12`, the activity, negative = inhibition is 6.22% [at 11.4 µM] (inactive).

On to `Cc1ccc(C(=O)CN(C(=O)c2ccc(Cl)cc2)N2C(=O)c3ccccc3C2=O)cc1`, for which the half-maximal activity concentration (AC50) was 3.16 µM (active).

In the case of `COc1cccc(N(CC(=O)Nc2cccc(C(C)=O)c2)S(C)(=O)=O)c1`, the AC50 is 25.1 µM (active).

On to `C[C@H]1COC(=O)[C@H](Cc2ccccc2)NC(=O)[C@@H](C)COC(=O)[C@H](Cc2ccccc2)NC1=O`, for which the activity, negative = inhibition was -8.11% [at 11.4 µM] (inactive).

Regarding `CC(=O)c1ccc(N2CCC(c3cc(-c4ccc(Cl)cc4)n[nH]3)CC2)c([N+](=O)[O-])c1`, the half-maximal activity concentration (AC50) was 3.98 µM (active).

As for `CCN(CC)c1ccc(NC(=O)CN2CCN(c3ccccc3F)CC2)cc1`, the half-maximal activity concentration (AC50) is 11.2 µM (active).

Consider `Cc1c(-c2ccccc2)oc2c(C(=O)OCCN3CCCCC3)cccc2c1=O`, for which the AC50 result was “inactive”.

For `COCCCNC(=O)C1CC(=O)N(Cc2ccc(OC)cc2)C1` (stereo unspecified), the AC50 entry is “inactive”.

As for `COc1cc(OC)c2cc(-c3ccncc3)cnc2c1`, the AC50 result is “inactive”.

Take `COC(=O)[C@H]1C[C@@H]1[C@H](NC(=O)c1cnccn1)c1ccccc1`: the AC50 result was “inactive”.

In the case of `O=C(COc1cccc2ccccc12)N1c2ccccc2CCc2ccccc21`, the AC50 is 2.82 µM (active).

Turning to `O=C(c1cccc(F)c1)N1CCC2(CCCN(Cc3ccccc3)C2)CC1`, the AC50 result was “inactive”.

Consider `CCOC(=O)c1cc(C#N)c(Oc2ccccc2OC)nc1-c1ccccc1`, for which the AC50 is 7.08 µM (active).

As to `NC(N)=N/N=C(/c1ccccc1)c1ccc(O)cc1O`, the activity, negative = inhibition is -9.7% [at 11.4 µM] (inactive).

As to `CCOc1ccc(-n2c(SCC(=O)Nc3ccc4c(c3)OCCO4)nc3c(c2=O)SCC3)cc1`, the AC50 was 2.82 µM (active).

For `COc1ccccc1NC(=O)CN1CCN(c2ccccc2F)CC1`, the AC50 is 5.01 µM (active).

As to `COc1ccc2[nH]cc(CCNc3ccnc(-c4ccccc4C(F)(F)F)n3)c2c1`, the activity, negative = inhibition is -28.2% [at 2.29 µM] (inactive).

Take `N.N.O=C(O)C1(C(=O)O)CCC1.[Pt]`: the AC50 is 3.98 µM (active).

Regarding `C=CC[C@@H]1C=C[C@@H](O/N=C\[C@@H](OC)[C@H](C)/C=C\CC(=O)OC)[C@@H](CO)O1`, the activity, negative = inhibition was 21.3% [at 11.4 µM] (inactive).

As for `S=C(NCc1ccco1)N1CCN(C(c2ccccc2)c2ccccc2)CC1`, the half-maximal activity concentration (AC50) was 3.16 µM (active).

Consider `N[C@@H](C(=O)O)c1ccc(C(=O)O)c(O)c1`, for which the AC50 entry was “inactive”.

As for `CN(C)C[C@H]1CCC2=C(C1=O)C(c1ccc(Cl)c(Cl)c1)C1=C(CC[C@H](CN(C)C)C1=O)O2`, the activity, negative = inhibition was -1.08% [at 11.4 µM] (inactive).

For `C[C@@](N)(C(=O)O)c1ccc(P(=O)(O)O)cc1`, the AC50 entry was “inactive”.

Consider `COc1ccc(C(=O)NC(=S)NC(C)C)cc1Br`, for which the AC50 result is “inactive”.

With `c1ccc(CNc2ccnc(-c3ccc4c(c3)OCO4)n2)cc1`, the activity, negative = inhibition was -0.997% [at 2.29 µM] (inactive).

For the compound `O=C(O)CSSCC(=O)O`, the activity, negative = inhibition was 22.5% [at 11.4 µM] (inactive).

As for `O=C(OC(C(=O)O)C(OC(=O)c1ccccc1)C(=O)NCc1ccccc1)c1ccccc1` (stereo unspecified), the AC50 entry is “inactive”.

As for `COc1cccc(CSCC(=O)O)c1`, the activity, negative = inhibition was -12.1% [at 11.4 µM] (inactive).

For `COc1cc(C2NC(=O)NC(O)(C(F)(F)F)C2C(=O)c2ccc(Cl)cc2)ccc1O` (stereo unspecified), the AC50 entry is “inactive”.

For `CO[C@H]1COC(=O)C/C=C\[C@@H](C)COC(=O)[C@@H](OCc2ccccc2)/C=C\[C@@H]1C`, the activity, negative = inhibition was -24.9% [at 11.4 µM] (inactive).

Regarding `O=C1C2C3C=CC(C3)C2C(=O)N1/N=C/c1cn(Cc2ccc(F)cc2)c2ccccc12` (stereo unspecified), the AC50 result was “inactive”.

Consider `CC[C@@H]1CC(=O)N(SC[C@H](N)C(=O)O)C1=O`, for which the activity, negative = inhibition is 10.2% [at 11.4 µM] (inactive).

As for `O=C(O)CC[C@@H](NC(=O)c1ccccc1C(=O)O)C(=O)O`, the AC50 entry is “inactive”.

For `Nc1ccccc1C#Cc1ccccc1`, the AC50 is 7.94 µM (active) and 14.1 µM (active).

As to `C=CCSc1nc2c(sc3nc(C)cc(C)c32)c(=O)[nH]1`, the AC50 was 7.94 µM (active).

As to `NC(=O)c1csc(-c2ccc(CO)o2)n1`, the activity, negative = inhibition was 6.84% [at 11.4 µM] (inactive).

For `Cn1cc(C(=O)OCC2CCN(CCNS(C)(=O)=O)CC2)c2ccccc21`, the AC50 entry is “inactive”.

On to `O=C(O)c1ccc(C(=O)O)c(C(=O)O)c1.[NH-][C@@H]1CCCC[C@@H]1[NH-].[Pt]`, for which the activity, negative = inhibition was 0.225% [at 11.4 µM] (inactive).

As for `CC(=O)c1cccc(NC(=O)Oc2ccccc2)c1`, the AC50 entry was “inactive”.

Regarding `CCOC(=O)C1C(=O)C=C(c2ccc(C)cc2)CC1c1ccco1` (stereo unspecified), the concentration at half-maximal activity (AC50) is 3.16 µM (active).

For `O=C1c2ccccc2C(=O)N1CCCCN(C(=O)c1ccc([N+](=O)[O-])cc1)c1ccc(Cl)cc1`, the AC50 was 1.78 µM (active).

Take `CC(C)=CCC/C(C)=C/CO/N=C1/C[C@@H](O)[C@@H](O)[C@@H]2[C@@H]3C(=O)N(Cc4ccccc4)C(=O)[C@H]3CC[C@H]12`: the activity, negative = inhibition was -1.37% [at 11.4 µM] (inactive).

With `Cc1noc(C)c1-c1ccc2ncnc(N3CCOCC3)c2c1`, the activity, negative = inhibition is 7.24% [at 2.29 µM] (inactive).

Regarding `C[C@@H]1C[C@H](OC(=O)[C@@H](O)c2ccccc2)CC(C)(C)N1C`, the AC50 result is “inactive”.

Turning to `CN(C)CCCn1c2ccccc2c2cnccc21`, the activity, negative = inhibition is 4.43% [at 11.4 µM] (inactive).

For the compound `O=C(O)[C@@H](O)[C@@H](O)[C@@H](O)[C@@H](O)C(=O)O` (tested in a mixture with another compound), the activity, negative = inhibition is -19.4% [at 25.6 µM] (inactive).

As for `Cc1cccc(C)c1NC(=O)COc1cccc(/C=N/NC(=O)C(=O)NCc2ccccc2)c1`, the AC50 entry is “inactive”.

Consider `CO[C@H]1[C@H](O[C@H]2O[C@@H](C)[C@@H](O[C@@H]3C[C@](C)(O)[C@H](OC(=O)CC(C)C)[C@H](C)O3)[C@@H](N(C)C)[C@@H]2O)[C@@H](CC=O)C[C@@H](C)[C@@H](O)/C=C\C=C/C[C@@H](C)OC(=O)C[C@H]1OC(C)=O`, for which the AC50 entry is “inactive”.

For `O=S(=O)(NCc1cc(-c2ccc(Cl)cc2)no1)c1ccc(Cl)cc1`, the half-maximal activity concentration (AC50) is 3.98 µM (active).

In the case of `Cc1ccc(C)n1N1C(=O)/C(=C\c2ccc(Cl)cc2)SC1=S`, the AC50 is 5.01 µM (active).

For the compound `CCOC(=O)CNC(=O)c1cccnc1`, the AC50 result was “inactive”.
